Laboratory results published in publication PMC4336329 (PLoS ONE, 2015).
In all, about 310,000 compounds went through this assay and about 14,000 (4.5%) showed an effect of 50% or more. The effect is printed as a negative number. The list comes from a sample in which strong results are over-represented; it also holds similar structures and randomly drawn compounds.

molecular target: human ether-à-go-go-related gene (hERG) potassium channel (human, UniProt Q12809); test: primary screen, population patch clamp on CHO cells stably expressing hERG; higher = less effect of the substance
Sequence (Q12809 whole entry, looked up): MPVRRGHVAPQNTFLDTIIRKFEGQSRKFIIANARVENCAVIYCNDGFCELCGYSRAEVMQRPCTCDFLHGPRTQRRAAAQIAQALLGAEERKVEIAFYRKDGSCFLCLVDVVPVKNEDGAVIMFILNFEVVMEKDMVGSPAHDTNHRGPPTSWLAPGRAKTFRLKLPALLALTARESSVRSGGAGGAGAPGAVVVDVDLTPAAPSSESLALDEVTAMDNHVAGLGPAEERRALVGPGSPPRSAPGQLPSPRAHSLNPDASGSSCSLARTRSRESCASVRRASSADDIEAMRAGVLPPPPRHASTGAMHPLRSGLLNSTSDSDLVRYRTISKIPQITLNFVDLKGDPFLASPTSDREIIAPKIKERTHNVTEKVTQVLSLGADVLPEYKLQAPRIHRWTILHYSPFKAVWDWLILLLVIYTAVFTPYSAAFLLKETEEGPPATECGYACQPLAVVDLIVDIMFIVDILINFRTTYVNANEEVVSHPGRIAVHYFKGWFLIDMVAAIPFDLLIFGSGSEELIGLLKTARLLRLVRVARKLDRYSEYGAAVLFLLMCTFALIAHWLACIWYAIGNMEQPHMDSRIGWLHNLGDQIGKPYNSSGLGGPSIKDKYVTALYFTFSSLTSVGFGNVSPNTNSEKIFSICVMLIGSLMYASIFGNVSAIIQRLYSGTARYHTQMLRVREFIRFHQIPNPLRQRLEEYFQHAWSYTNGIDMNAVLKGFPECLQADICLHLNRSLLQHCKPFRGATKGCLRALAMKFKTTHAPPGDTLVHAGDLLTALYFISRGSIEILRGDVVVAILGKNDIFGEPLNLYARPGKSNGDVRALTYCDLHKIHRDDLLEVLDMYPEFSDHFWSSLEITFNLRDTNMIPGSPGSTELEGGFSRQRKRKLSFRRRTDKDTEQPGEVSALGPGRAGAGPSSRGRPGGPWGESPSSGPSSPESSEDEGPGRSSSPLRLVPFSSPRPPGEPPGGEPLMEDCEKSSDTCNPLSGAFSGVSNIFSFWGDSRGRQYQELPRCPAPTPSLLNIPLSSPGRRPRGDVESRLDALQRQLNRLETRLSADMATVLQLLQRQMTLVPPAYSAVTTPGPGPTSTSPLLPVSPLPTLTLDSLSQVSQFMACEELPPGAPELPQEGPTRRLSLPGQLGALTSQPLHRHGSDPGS
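Note: peak tail current of the secondary pulse compared with the same well before compound.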

Row | SMILES | hERG current change (%, negative = inhibition) at 10uM
1 | Cc1n[nH]c(=O)c2c(NC(=O)CSc3nc4ccccc4c(=O)n3-c3ccc(OC(F)F)cc3)oc(C)c12 | -59.2%
2 | COc1cc(C(=O)OCC(=O)NC(C)CCc2ccccc2)cc(OC)c1OC (stereo not drawn) | 9.14%
3 | NC(=S)N=Nc1c(O)n(CCCl)c2ccc(Br)cc12 | -27.4%
4 | Cc1ccc(C)c(OCc2cc(C(=O)N3CCN(c4cnccn4)CC3)no2)c1 | -81.7%
5 | COc1ccc(S(=O)(=O)N2CCC(C(=O)NCc3ccco3)CC2)cc1 | -25.4%
6 | COC(CN(C)C(=O)c1cn(C)c2ccc(S(=O)(=O)N(C)C3CCCCC3)cc2c1=O)OC | 10.3%
7 | COc1ccc(/C=N/NC(=O)c2cccc(Br)c2)cc1Cn1cc(Cl)cn1 | 8.83%
8 | CCOC(=O)C(c1ccccc1)N1CCN(c2ccc(OC)cc2)CC1 (stereo not drawn) | 4.91%
9 | C=CCOc1ccccc1CN1CCC(Oc2ccc(C(=O)N3CCCCC3)cc2)CC1 | -57.6%
10 | CCC(Sc1nc(C)cc(=O)[nH]1)C(=O)Nc1sc2c(c1C#N)CCCC2 (stereo not drawn) | -19.1%
11 | COc1ccc2nc3c(c(-c4ccccc4)c2c1)CCC3 | -5.34%
12 | O=C(CN1CCN(c2ncccn2)CC1)NCc1ccc2c(c1)OCO2 | 20.4%
13 | O=C(C1CCC1)N1CCN(c2ccccc2)CC1 | 13.6%
14 | COc1cc(OC)cc(C(=O)Nc2cccc(NC(=O)c3ccccc3)c2)c1 | -27.3%
15 | CCN(CC)S(=O)(=O)c1ccc(N2CCCCC2)c(NC(=O)c2ccncc2)c1 | -29.5%
16 | CCN1CCN(S(=O)(=O)Cc2ccccc2)CC1 | 8.52%
17 | COc1ccc(S(=O)(=O)NCC(c2cccnc2)N2CCN(C)CC2)cc1OC (stereo not drawn) | 10.7%
18 | CCCN1CCN(CCCNC(=O)c2ccc3nc(N4CCC(C)CC4)sc3c2)CC1 | -50.7%
19 | O=C(O)c1cnc(-c2ccccc2)nc1Sc1ccccc1 | 14.2%
20 | Cc1cccc(-c2ncc(CN3CCN(CCC(C)C)C(CCO)C3)cn2)c1 (stereo not drawn) | -45%
21 | O=c1c(Cc2ccc(Cl)cc2)c(O)ccn1Cc1cccs1 | 4.04%
22 | CCOCCn1cnc2sc(C(=O)NCC(=O)OCC)c(C)c2c1=O | -3.75%
23 | CC(C)Cn1c(-c2ccco2)nc2c(c(=O)c3ccccc3n2C)c1=O | -59.3%
24 | Cl.O=C(O)CCN1CCOCC1 | 19.8%

Row | SMILES | hERG current change (%, negative = inhibition) at 10uM
25 | Cc1ccc(C(=O)CCC(=O)Nc2cccc(C)c2)cc1 | 15.3%
26 | O=C(NCC(c1cccs1)N1CCOCC1)c1cc(-c2ccc(F)cc2)nc2ccccc12 (stereo not drawn) | -55.9%
27 | S=c1[nH]cnc2scc(-c3ccc(Br)cc3)c12 | 0.154%
28 | O=C(c1cccc([N+](=O)[O-])c1)c1ccc2c(c1)C(=O)NC2=O | -11.5%
29 | CCN(CC)CCn1c(=N)n(CC(O)COc2cccc(C)c2)c2ccccc21.Cl (stereo not drawn) | -65.2%
30 | COC(=O)c1ccc(/C=C2\Oc3ccccc3NC2=O)cc1 | 15.5%
31 | COc1ccc(NC(=S)N(CCCN2CCOCC2)C(C)c2cc3ccccc3o2)cc1 (stereo not drawn) | -78.4%
32 | CCOc1cc(C(=O)O/N=C(\N)c2ccc([N+](=O)[O-])cc2)cc(OCC)c1OCC | -16%
33 | Cc1c(NS(=O)(=O)c2ccc(C(=O)NCc3ccc(F)cc3)cc2)c(=O)n(-c2ccccc2)n1C | -15%
34 | O=CN1CCN(C(C(=O)NC2CCCCC2)c2ccc(Cl)cc2)CC1 (stereo not drawn) | -15%
35 | Cl.O=S(=O)(c1cccs1)N1CCN(C/C=C/c2ccccc2)CC1 | -49.3%
36 | Cn1c2ccccc2c2c(C(=O)O)cn(C3CCCC3)c(=O)c21 | 7.78%
37 | Cc1ccc(C2CC(c3ccccc3)n3ncnc3N2)cc1 (stereo not drawn) | -1.18%
38 | CCOc1ccc(NC(=O)CSc2nnc(-c3ccccc3)n2N)cc1 | 6.02%
39 | Cc1cc(-n2cccn2)ccc1CN1CCN(C2CCCC2)C(CCO)C1 (stereo not drawn) | -73.5%
40 | COC(=O)C1=C(C)N(c2ccc(C)c(C)c2)/C(=C/c2cccs2)C1=O | -17.7%
41 | O=C(O)C(=O)O.c1ccc(-c2ccccc2OCCOCCN2CCCCC2)cc1 | -44.7%
42 | CCCCOc1ccccc1N1CCN(CCCN2C(=O)C3CCCN3C2=O)CC1.Cl (stereo not drawn) | -56.7%
43 | CCC1(c2ccccc2)NC(=O)N(CC(=O)Nc2ccc3c(c2)OCO3)C1=O (stereo not drawn) | -6.09%
44 | COc1ccc(C2=Nn3c(nnc3-c3cccnc3)SC2)cc1OC | -61.8%
45 | CC(NC(=O)c1c(F)cccc1Cl)c1ccc(-n2ccnc2)cc1 (stereo not drawn) | -27%
46 | COc1cc2c(cc1OC)C(c1ccccc1)CC2=O (stereo not drawn) | 7.03%
47 | Cc1nc2sc(C(c3ccccc3)N3CCN(C(=O)c4ccco4)CC3)c(O)n2n1 (stereo not drawn) | 8.97%
48 | O=C(NCCS(=O)(=O)N1CCN(c2ccccc2)CC1)C1CC1 | 3.93%

Row | SMILES | hERG current change (%, negative = inhibition) at 10uM
49 | NC(=O)c1nsc(C(=O)N(c2ccc3c(c2)OCO3)C(C(=O)NCC2CCCO2)c2ccc(F)cc2)c1N (stereo not drawn) | -8.25%
50 | COc1cccc(NC(=O)CCNS(=O)(=O)c2ccc(Br)s2)c1 | -32.6%
51 | CS(=O)(=O)c1ccc2nc(NC(=O)c3ccc(Cn4cc(Br)cn4)o3)sc2c1 | -27.1%
52 | COc1ccc(CNC(=O)CN2CCN(c3ccc(F)cc3)CC2)cc1 | -39.1%
53 | CCn1nnc(NC(=O)c2ccc(-c3ccc(Cl)cc3)o2)n1 | -53.5%
54 | CNc1nc(C)nc(-n2nc(C)cc2C)n1 | 15.8%
55 | Cc1cccc(-n2c(C)cc(/C=N/n3cnnc3)c2C)c1 | -0.869%
56 | O=c1ccc(/C=C/c2ccccc2)nn1Cc1ccc(Cl)cc1Cl | 8.47%
57 | Clc1ccc2c(c1)C1=C(C(c3ccncc3)O2)C(c2ccc(Br)cc2)n2ncnc2N1 (stereo not drawn) | 4.44%
58 | COc1ccc(Br)cc1/C=N/NC(=O)CN1CCCCC1 | -4.99%
59 | O=C(c1ccc(-c2ccccc2)cc1)C1CCCN(C(=O)c2ccncc2)C1 (stereo not drawn) | -13.4%
60 | CCCCCN(C(=O)CCC(=O)OCC(=O)NCc1cccc(OC)c1)c1c(N)n(CCCC)c(=O)[nH]c1=O | -0.375%
61 | Cc1ccc(N2CC(C(=O)OCc3ccc([N+](=O)[O-])cc3)CC2=O)cc1 (stereo not drawn) | -58.5%
62 | CC(=O)Oc1ccc(C2OC(=O)c3ccccc3N2C(C)=O)cc1 (stereo not drawn) | 1.12%
63 | Oc1ccccc1OCc1nc2ccccc2s1 | -13.7%
64 | COCC(=O)N1CCC(Oc2ccc(C(=O)NC3Cc4ccccc4C3)cc2)CC1 | -3.57%
65 | CC1CCN(CCCCOc2ccccc2-c2ccccc2)CC1.O=C(O)C(=O)O | -72.6%
66 | Cc1ccc2[nH]c(=O)c(NC(N)=S)nc2c1 | 14%
67 | O=C(CCCN1C(=O)c2ccccc2C1=O)NCCc1ccc(OC(F)F)cc1 | -65.3%
68 | CC(C)CNC(=S)NC(=O)c1ccc(Cl)cc1Cl | 3.88%
69 | Cc1ccc2c(CN3CCN(S(=O)(=O)c4ccccc4C(F)(F)F)CC3)cc(=O)oc2c1 | -57.3%
70 | O=C(c1ccco1)N1N=C(c2ccc3nccnc3c2)CC1c1ccccc1 (stereo not drawn) | -22.3%
71 | Cc1ccc(NC(=O)CSc2nc(=O)n(CCCN3CCOCC3)c3c2CCCC3)cc1 | -45.5%
72 | CC(C)(C)n1nnnc1C(c1cccnc1)N1CCN(C(=O)c2ccco2)CC1 (stereo not drawn) | -15.1%

Row | SMILES | hERG current change (%, negative = inhibition) at 10uM
73 | CCNC(=S)N/N=C/c1c(Cl)cccc1Cl | 18.1%
74 | Cc1ccc(NC(=S)N(CCCN2CCOCC2)Cc2cccnc2)cc1C | 7.44%
75 | CCOC(=O)N1CCN(C(=O)c2cc(COc3cccc(C(F)(F)F)c3)on2)CC1 | -76.7%
76 | COC(=O)C1=C(C)Nc2nnnn2C1c1ccccc1Cl (stereo not drawn) | -2.51%
77 | CN(CCCNC(=O)COc1cc(=O)n(C)c2ccccc12)Cc1ccccc1 | -18.1%
78 | CSc1ccc(C(=O)C2CCCN(Cc3cnc(SC)nc3)C2)cc1 (stereo not drawn) | -76.4%
79 | COc1ccc(CN(CC(=O)NCc2ccccc2)C(=O)CCC(=O)Nc2ccccn2)cc1 | -21.1%
80 | CCCc1cc(=O)oc2cc(C)cc(OCC(=O)NCc3cccnc3)c12 | -44.4%
81 | O=c1[nH]c(C2CC2)nc2sc3c(c12)CCCC3 | 15.8%
82 | COc1cc(NC(=O)CN2CCN(Cc3ccc4c(c3)OCO4)CC2)cc(OC)c1.O=C(O)C(=O)O | -47%
83 | Cc1cc(OCC(O)CN2C(C)CCCC2C)ccc1C(C)C (stereo not drawn) | -32.4%
84 | Br.Cc1cccc(N2C(=O)SC(SC(=Nc3ccccc3)Nc3ccccc3)C2=O)c1 (stereo not drawn) | 15.3%
85 | Cc1cc(NC(=O)CSc2nc3c(cc2C#N)CCC3)no1 | 26.7%
86 | CCCC/C(C)=N\NC(=O)CNS(=O)(=O)c1ccc([N+](=O)[O-])cc1 | -2.14%
87 | Cc1cc(C)c2c3c(sc2n1)C(=O)N(c1ccccc1C)CC(=O)N3 | 14.6%
88 | COc1ccc(C(=O)C[n+]2ccc3c(c2)nc(-c2ccccc2)n3C)cc1.[Br-] | -1.44%
89 | O=C(O)c1ccc(/C=C/c2nc3sc4c(c3c(=O)[nH]2)CCC4)cc1 | 14.2%
90 | O=c1cc(CN2CCN(c3cccc(Cl)c3)CC2)c2cc3c(cc2o1)CCCC3 | 15.8%
91 | CCOc1ccc(C2CC(=O)N(Nc3ccc([N+](=O)[O-])cc3[N+](=O)[O-])C2=O)cc1 (stereo not drawn) | -51.7%
92 | CC(=O)c1ccc(NC(=O)Nc2ccccc2)cc1 | -2.03%
93 | CCn1c(=O)cc(SCC(=O)NCCCN2CCN(c3ccc(F)cc3)CC2)c2ccccc21 | -46%
